From PubChem BioAssay (NCI) come the findings set out here.

Test systems include NCI-H23 lung; NCI-H226 lung; NCI-H322M lung; HOP-62 NSCLC; NCI-H460 lung; NCI-H522 lung; A549/ATCC NSCLC; 786-0 renal; COLO 205 colon; DU-145 prostate; K-562 leukemia; MALME-3M melanoma; MDA-MB-231 breast; RXF 393 renal; SF-268 CNS; SF-295 CNS; SF-539 CNS; UACC-257 melanoma; M14 melanoma; HCT-15 colon.
Assay in all cases: NCI-60 one-dose screen, 48 h (100 = growth as untreated, 0 = no growth, -100 = all killed)
What all share (conditions): 10 µM unless noted

Compounds without any hit were thinned out: in the full panel of roughly 83,000, 20% have a hit.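 The endpoint reported here, percent growth, reads 100 for growth as untreated, 0 for no net growth and -100 for all cells dead.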 Unmarked numbers belong to inactive results. The source made the active and inactive calls. Rule for the calls: active = growth percent below 10; inactive = the rest.

Take `COc1ccc2c3c(c(OCCCN(C)C)nc2c1)-c1ccc(Cl)cc1C3=O`: the growth in the experiment with NCI-H23 lung is -2.72% (active); in the experiment with NCI-H226 lung it was 32.1%; in the experiment with NCI-H322M lung, 3.92% (active); with HOP-62 NSCLC, 10% (active); in the experiment with NCI-H460 lung, -81.2% (active); in the experiment on NCI-H522 lung, -64.3% (active). For the same compound, the growth in the experiment on A549/ATCC NSCLC is -64.1% (active); in the experiment on 786-0 renal, -40.3% (active); in the experiment on COLO 205 colon, -45.2% (active); with DU-145 prostate, 15.3%; in the experiment with K-562 leukemia it was -59% (active); with MALME-3M melanoma, -57.5% (active). The growth in the experiment with MDA-MB-231 breast was -62.3% (active); in the experiment on RXF 393 renal, -91.9% (active); in the experiment on SF-268 CNS, 43.9%; in the experiment on SF-295 CNS, 86%; in the experiment on SF-539 CNS, 13.9%; with UACC-257 melanoma it was 86.9%. Besides, the growth in the experiment with M14 melanoma is -59.2% (active); in the experiment with HCT-15 colon, -89.4% (active).
With `O=C(Nc1ccc(C2=NCCCN2)cc1)Nc1ccc(C2=NCCCN2)cc1`, the growth in the experiment on NCI-H23 lung was 67.4%; in the experiment on NCI-H226 lung, 75%; in the experiment with NCI-H322M lung, 94.5%; in the experiment with HOP-62 NSCLC it was 101%; in the experiment on NCI-H460 lung, 88.8%; in the experiment on NCI-H522 lung, 80.1%. Further, the growth with A549/ATCC NSCLC was 99.9%; with 786-0 renal, 84.3%; in the experiment on COLO 205 colon it was 128%; in the experiment with DU-145 prostate it was 103%; in the experiment with K-562 leukemia it was 76.1%; in the experiment on MALME-3M melanoma it was 104%. The growth in the experiment with MDA-MB-231 breast was 112%; with RXF 393 renal, 106%; with SF-268 CNS it was 96.8%; in the experiment on SF-295 CNS, 92.2%; with SF-539 CNS it was 80.1%; in the experiment on UACC-257 melanoma, 96.1%. The growth was 92.7% with M14 melanoma and 106% with HCT-15 colon.
`CSC1=Nc2c(c(C)c(-c3ccccc3)n2CCCN2CCCCC2)C2=NC(=O)C[C@H](C)N12`: the growth with NCI-H23 lung was 63.1%; in the experiment with NCI-H226 lung, 68.9%; in the experiment on NCI-H322M lung, 62.1%; in the experiment on HOP-62 NSCLC, 81.6%; with NCI-H460 lung, 38.3%; in the experiment on NCI-H522 lung it was 35.5%. The growth in the experiment on A549/ATCC NSCLC is 32.2%; in the experiment on 786-0 renal, 80.1%; with COLO 205 colon, -87% (active); in the experiment on DU-145 prostate, 47.6%; in the experiment with K-562 leukemia, 11.6%; in the experiment on MALME-3M melanoma it was 56.5%. For the same compound, the growth in the experiment with MDA-MB-231 breast was 69.6%; with RXF 393 renal, 56.4%; in the experiment with SF-268 CNS it was 66.2%; with SF-295 CNS, 38.9%; in the experiment on SF-539 CNS, 79%; with UACC-257 melanoma, 41.3%. Also, the figures for the growth in the experiment with M14 melanoma and in the experiment with HCT-15 colon were 59.8% and 81.2%, respectively.
Take `O=C1/C(=C/c2ccc([N+](=O)[O-])o2)Oc2ccc(Br)cc21`: the growth in the experiment on NCI-H23 lung is 74.1%; in the experiment on NCI-H226 lung, 98%; in the experiment with NCI-H322M lung, 75.6%; in the experiment on HOP-62 NSCLC it was 94.3%; in the experiment on NCI-H460 lung it was 107%; in the experiment on NCI-H522 lung, -66.1% (active). The growth in the experiment with A549/ATCC NSCLC was 107%; in the experiment with 786-0 renal it was 28.3%; in the experiment on COLO 205 colon, 8.53% (active); in the experiment with DU-145 prostate it was 72.1%; with K-562 leukemia, -1.79% (active); with MALME-3M melanoma, -28.3% (active). The growth in the experiment on MDA-MB-231 breast is 42.8%; in the experiment on RXF 393 renal it was -29.6% (active); in the experiment with SF-268 CNS, 48.1%; with SF-295 CNS, 99.4%; in the experiment with SF-539 CNS, 88%; in the experiment with UACC-257 melanoma, 69.1%. In addition, the values for the growth with M14 melanoma and with HCT-15 colon were 44.9% and 0.437% (active), respectively.
`NC(=O)N/N=C/c1ccc(Br)o1`: the growth in the experiment on NCI-H23 lung was 97.7%; in the experiment on NCI-H226 lung, 98.8%; in the experiment on NCI-H322M lung, 101%; in the experiment with HOP-62 NSCLC, 94.2%; in the experiment with NCI-H460 lung, 110%; in the experiment on NCI-H522 lung it was 89.7%. The growth is 106% with A549/ATCC NSCLC; 105% with 786-0 renal; 98.6% in the experiment on COLO 205 colon; 110% in the experiment with DU-145 prostate; 104% in the experiment on K-562 leukemia; 106% in the experiment with MALME-3M melanoma. For the same compound, the growth with MDA-MB-231 breast is 99%; in the experiment with RXF 393 renal it was 112%; in the experiment on SF-268 CNS, 99.6%; in the experiment with SF-295 CNS, 103%; in the experiment on SF-539 CNS, 101%; in the experiment with UACC-257 melanoma, 105%. The growth is 101% in the experiment on M14 melanoma and 96.1% in the experiment with HCT-15 colon.
`COc1cc(C2CC(c3ccc(C)cc3)=NN2C(C)=O)ccc1Oc1ccnc2cc(Cl)ccc12` (stereo not given): the growth in the experiment with NCI-H23 lung was 59.9%; with NCI-H226 lung it was 45.4%; with NCI-H322M lung, 79.9%; with HOP-62 NSCLC it was 16.4%; with NCI-H460 lung it was 32.3%; with NCI-H522 lung it was 41.4%. Further, the growth in the experiment on A549/ATCC NSCLC is 68.7%; in the experiment on 786-0 renal, 21.9%; with COLO 205 colon, 99.2%; in the experiment with DU-145 prostate it was 74.8%; in the experiment with K-562 leukemia, 93.3%; with MALME-3M melanoma it was 94.7%. The growth in the experiment on MDA-MB-231 breast was 35.7%; in the experiment with RXF 393 renal, 26.7%; in the experiment with SF-268 CNS it was 41.9%; with SF-295 CNS it was 14.9%; with SF-539 CNS it was 23.1%; in the experiment on UACC-257 melanoma, 102%. The growth in the experiment on M14 melanoma was 106%; with HCT-15 colon, 90.7%.
Consider `CC(C)(C)c1ccc(C(O)CCCN2CCC(C(O)(c3ccccc3)c3ccccc3)CC2)cc1` (stereo not given), for which the growth in the experiment with NCI-H23 lung was 4.7% (active); with NCI-H226 lung, 57.5%; with NCI-H322M lung, 53.8%; in the experiment with HOP-62 NSCLC, -79.5% (active); in the experiment on NCI-H460 lung, -84.9% (active); in the experiment on NCI-H522 lung it was -74.6% (active). For the same compound, the growth is -39.8% (active) with A549/ATCC NSCLC; -97.4% (active) in the experiment on 786-0 renal; -86.9% (active) with COLO 205 colon; -75.7% (active) in the experiment on DU-145 prostate; -39.9% (active) in the experiment on K-562 leukemia; -78.5% (active) with MALME-3M melanoma. In addition, the growth in the experiment on MDA-MB-231 breast was -89.4% (active); in the experiment with RXF 393 renal, -97.8% (active); with SF-268 CNS, -65.6% (active); with SF-295 CNS it was -69.7% (active); with SF-539 CNS, -76.4% (active); in the experiment with UACC-257 melanoma, -78.2% (active). Moreover, the growth in the experiment on M14 melanoma was -91.3% (active); in the experiment with HCT-15 colon, -73.7% (active).
As to `COc1cc(NC(=O)c2cc3ccccc3cc2O)c(OC)cc1Cl`, the growth in the experiment on NCI-H23 lung is -19.3% (active); in the experiment with NCI-H226 lung, 13.5%; in the experiment with NCI-H322M lung it was -3.14% (active); with HOP-62 NSCLC it was -29.6% (active); in the experiment with NCI-H460 lung it was 3.33% (active); with NCI-H522 lung, -30.1% (active). The growth is 5.74% (active) in the experiment on A549/ATCC NSCLC; -5.13% (active) in the experiment with 786-0 renal; 41.6% in the experiment on COLO 205 colon; 25.6% in the experiment with DU-145 prostate; -2.3% (active) with K-562 leukemia; -23.7% (active) in the experiment on MALME-3M melanoma. For the same compound, the growth was 18.5% in the experiment with MDA-MB-231 breast; 20.9% with RXF 393 renal; 27.3% in the experiment on SF-268 CNS; 8.57% (active) in the experiment with SF-295 CNS; 7.7% (active) in the experiment on SF-539 CNS; -22.2% (active) with UACC-257 melanoma. For the same compound, the growth with M14 melanoma is 4.56% (active); in the experiment on HCT-15 colon it was 13.8%.
